Hits are enriched below; roughly 21% of the tested compounds scored in any of these assays.
VP16 counter: VP16 counterscreen qHTS for inhibitors of ROR gamma transcriptional activity; Drosophila S2 Gal4-VP16 UAS-luciferase, luminescence, 20 h; Potency, µM (doses to about 53.6 µM), for the others: top-dose activity, negative = inhibition, most hits filed as inhibitors; 3.5% of 310,000 active; AID 2546, 2010;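 also: Gal4-VP16 expression switched on by copper sulfate through the metallothionein promoter; potency is read from the fitted curve at half-maximal effect; nearly all actives have a fitted effect of over 50% in size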
ELG1 repair inh: qHTS screen for small molecules that inhibit ELG1-dependent DNA repair in human embryonic kidney (HEK293T) cells expressing luciferase-tagged ELG1 | HEK293T ELG1-luciferase reporter, luminescence, 16 h; DNA damage induced by 5-fluorouridine | Potency, µM (highest dose often 46.1 µM), for inactives: at the highest dose activity change, negative = inhibition, actives largely listed as inhibitors | 2.3% of 330,000 active | AID 504467, 2011; also: potency is read from the fitted curve at half-maximal effect; nearly all actives have a fitted effect of over 55% in size
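Luminescence from the luciferase reporter, measured 30 min after ONE-Glo reagent at room temperature, was the read-out. Beforehand, 2,000 cells per well were exposed for 16 hr at 37 °C to 5-fluorouridine together with compound or vehicle.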
TDP1 cell noCPT: qHTS for Inhibitors of human tyrosyl-DNA phosphodiesterase 1 (TDP1): qHTS in cells in absence of CPT; 15% of 420,000 active; Potency, µM (highest dose often 46.2 µM), for the others: at the highest dose activity change, negative = growth inhibition, usual class: inhibitors; DT40 Tdp1-/- hTDP1 cells, no CPT, ATP luminescence, 48 h; AID 686978, 2013; also: potency is read from the fitted curve at half-maximal effect; nearly all actives have a fitted effect of over 55% in size
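Camptothecin absent (DMSO only). Human TDP1-complemented DT40 knockout cells, 400 cells/well, 37 °C for minimum 48 hr; ATP measured via CellTiter-Glo, 30 min dark incubation, luminescence.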
IL-1B inflam inh: qHTS for Inhibitors of Inflammasome Signaling: IL-1-beta AlphaLISA Primary Screen; THP-1 LPS/ATP IL-1B secretion, AlphaLISA, 16 h; active compounds read low; activity change, % at 57.5 µM; 4.7% of 360,000 active; in the data active = activity change below about -50%; inconclusive = mostly about -30% to -49%
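Secreted IL-1B measured by AlphaLISA bead assay after 16 h compound exposure of THP-1 cells; compounds (final up to 57.5 uM) added 1 h before LPS (250 ng/mL) and ATP (1.25 mM) stimulation; lower signal means less secretion.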
TDP1 cell CPT: qHTS for Inhibitors of human tyrosyl-DNA phosphodiesterase 1 (TDP1): qHTS in cells in presence of CPT. chicken DT40 Tdp1-/-;hTDP1 cells + 20 nM CPT, ATP luminescence, 48 h. Potency, µM (titrated, usually from 46.2 µM), for the others: top-dose activity change, negative = growth inhibition, usual class: inhibitors. 12% of 420,000 active. AID 686979, 2013; also: potency is read from the fitted curve at half-maximal effect; nearly all actives have a fitted effect of over 55% in size
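Chicken DT40 Tdp1-/- cells complemented with human TDP1, 400 cells/well, exposed to compounds plus 20 nM camptothecin for at least 48 h at 37 C; viability read as ATP content by CellTiter-Glo luminescence.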
RORg inh: qHTS for inhibitors of ROR gamma transcriptional activity | 5.4% of 310,000 active | Potency, µM (doses to about 53.6 µM), for the others: at the top dose activity change, negative = inhibition, most hits filed as inhibitors | Nuclear receptor ROR-gamma (Mus musculus), P51450 | AID 2551, 2010 | Drosophila S2 Gal4-RORgamma UAS-luciferase reporter, 20 h; also: potency is read from the fitted curve at half-maximal effect; nearly all actives have a fitted effect of over 60% in size
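Luciferase reporter read in Schneider cells carrying Gal4-RORγ (mouse) and UAS-Photinus luciferase; cells given compound 1 h before 700 uM copper sulfate induction, then incubated 20 h at ambient temperature.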
ELG1 FLuc counter: qHTS screen for small molecules that inhibit ELG1-dependent DNA repair: Hit Confirmation in Cell-Based Luciferin Assay. shares compounds with ELG1 repair inh. cell-free firefly luciferase luminescence counter-screen, ViewLux. Potency, µM (top dose mostly 46.1 µM), for the others: top-dose activity change, negative = inhibition, actives largely listed as inhibitors. 3% of 350 active. AID 624247, 2012; also: potency is read from the fitted curve at half-maximal effect
ELG1-Luc inh: HTS assay for small molecules that inhibit ELG1-dependent DNA repair in human embryonic kidney (HEK293T) cells expressing luciferase-tagged ELG1: Hit Confirmation; shares compounds with ELG1 repair inh; HEK293T ELG1-luciferase levels, luminescence; cells co-treated with 5-fluorouridine; Potency, µM (series often up to 46.1 µM), inactives show at the highest dose activity change, negative = inhibition, usual class: inhibitors; 68% of 670 active; AID 624248, 2012; also: potency is read from the fitted curve at half-maximal effect; nearly all actives have a fitted effect of over 55% in size
Target sequence (Q96QE3 whole entry, looked up): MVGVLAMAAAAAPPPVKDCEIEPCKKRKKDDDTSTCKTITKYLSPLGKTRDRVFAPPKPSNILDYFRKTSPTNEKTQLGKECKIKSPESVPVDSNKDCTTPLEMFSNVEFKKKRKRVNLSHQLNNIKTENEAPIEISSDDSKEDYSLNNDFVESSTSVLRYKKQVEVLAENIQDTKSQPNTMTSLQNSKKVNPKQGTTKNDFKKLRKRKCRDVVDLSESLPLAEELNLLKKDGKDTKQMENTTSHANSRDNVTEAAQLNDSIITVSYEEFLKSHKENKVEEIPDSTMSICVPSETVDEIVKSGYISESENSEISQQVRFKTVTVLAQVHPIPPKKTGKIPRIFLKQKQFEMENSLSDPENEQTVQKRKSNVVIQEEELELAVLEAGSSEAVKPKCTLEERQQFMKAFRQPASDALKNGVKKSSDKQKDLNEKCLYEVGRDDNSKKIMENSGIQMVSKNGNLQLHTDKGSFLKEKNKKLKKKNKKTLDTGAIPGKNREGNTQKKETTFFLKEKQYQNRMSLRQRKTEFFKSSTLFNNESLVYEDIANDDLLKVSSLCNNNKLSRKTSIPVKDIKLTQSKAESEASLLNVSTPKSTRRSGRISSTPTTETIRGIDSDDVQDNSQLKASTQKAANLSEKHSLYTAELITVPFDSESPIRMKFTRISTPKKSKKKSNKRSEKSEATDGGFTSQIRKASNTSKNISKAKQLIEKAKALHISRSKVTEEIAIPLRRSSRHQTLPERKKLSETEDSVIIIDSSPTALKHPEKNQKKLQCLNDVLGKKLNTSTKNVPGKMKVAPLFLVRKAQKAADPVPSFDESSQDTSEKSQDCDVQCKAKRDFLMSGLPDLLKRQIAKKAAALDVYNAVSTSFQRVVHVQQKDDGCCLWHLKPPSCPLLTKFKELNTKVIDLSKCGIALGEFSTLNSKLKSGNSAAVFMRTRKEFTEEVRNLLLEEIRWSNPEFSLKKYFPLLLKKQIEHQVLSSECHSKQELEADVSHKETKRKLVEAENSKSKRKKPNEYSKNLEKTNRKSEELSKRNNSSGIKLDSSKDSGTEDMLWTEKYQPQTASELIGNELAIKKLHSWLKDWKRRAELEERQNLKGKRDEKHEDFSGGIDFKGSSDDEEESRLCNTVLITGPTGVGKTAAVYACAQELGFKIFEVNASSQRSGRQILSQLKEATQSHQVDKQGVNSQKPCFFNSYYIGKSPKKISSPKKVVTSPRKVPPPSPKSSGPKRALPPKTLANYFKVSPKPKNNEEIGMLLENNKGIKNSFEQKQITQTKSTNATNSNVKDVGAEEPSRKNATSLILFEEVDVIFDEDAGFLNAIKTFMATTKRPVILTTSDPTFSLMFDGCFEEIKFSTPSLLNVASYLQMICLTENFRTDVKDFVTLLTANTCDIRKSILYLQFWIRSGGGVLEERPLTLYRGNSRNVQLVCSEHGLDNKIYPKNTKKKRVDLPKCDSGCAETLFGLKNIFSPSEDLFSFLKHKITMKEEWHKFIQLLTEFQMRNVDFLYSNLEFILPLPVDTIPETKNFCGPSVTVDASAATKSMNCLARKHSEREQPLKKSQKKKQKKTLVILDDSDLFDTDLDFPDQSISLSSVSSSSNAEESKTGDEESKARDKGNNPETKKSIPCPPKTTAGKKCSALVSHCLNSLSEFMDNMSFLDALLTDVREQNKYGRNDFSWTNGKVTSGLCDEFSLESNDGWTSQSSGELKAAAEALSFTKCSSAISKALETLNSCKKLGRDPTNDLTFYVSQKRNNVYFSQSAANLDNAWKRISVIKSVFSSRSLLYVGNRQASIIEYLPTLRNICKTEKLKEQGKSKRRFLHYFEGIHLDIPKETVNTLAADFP
ELG1-Luc MMS: MMS-stimulated human ELG1 repair inhibition, confirmed. shares compounds with ELG1 repair inh. HEK293T luciferase-tagged ELG1 level, MMS stimulated. Potency, µM (titrated, usually from 46.1 µM), for the others: top-dose activity change, negative = inhibition, usual class: inhibitors. 53% of 670 active. AID 624249; also: potency is read from the fitted curve at half-maximal effect; nearly all actives have a fitted effect of over 60% in size
ELG1 5FU viab: qHTS screen for small molecules that inhibit ELG1-dependent DNA repair: Hit Confirmation with 5FU Viability | AID 624250, 2012 | Potency, µM (top dose mostly 46.1 µM), for inactives: at the highest dose activity change, negative = viability loss, usual class: cytotoxic | 670 tested, under 10 active | shares compounds with ELG1 repair inh | cell viability with 5-FU, ELG1-dependent repair;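 also: ELG1-luc HEK293T cells cotreated with 5-fluorouridine at 10 µM final; potency is read from the fitted curve at half-maximal effect; viability measured 16 h after compound addition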
ELG1 MMS cell: qHTS screen for small molecules that inhibit ELG1-dependent DNA repair: Hit Confirmation with MMS Viability; shares compounds with ELG1 repair inh; Cell viability with MMS, ELG1-dependent DNA repair; Potency, µM (top dose mostly 46.1 µM), without a hit: at the highest dose activity change, negative = viability loss, usual class: cytotoxic; 33% of 670 active;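 also: ELG1-luc HEK293T cells co-treated with 10 µM MMS; potency is read from the fitted curve at half-maximal effect; viability read 16 h after compound addition; nearly all actives have a fitted effect of over 60% in size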
Cell viab unstim: qHTS screen for small molecules that inhibit ELG1-dependent DNA repair: Hit Confirmation with Unstimulated Viability Assay; 8% of 900 active; Potency, µM (doses to about 45.9 µM), for the others: top-dose activity change, negative = loss of viability, usual class: cytotoxic; shares compounds with ELG1 repair inh; cell viability counter-screen, unstimulated, luminescence;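 also: potency is read from the fitted curve at half-maximal effect; compound exposure lasted 16 hours before reading; nearly all actives have a fitted effect of over 55% in size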
FLuc enzyme: qHTS screen for small molecules that inhibit ELG1-dependent DNA repair: Hit Confirmation in Biochemical Luciferin Assay; shares compounds with ELG1 repair inh; purified firefly luciferase, luminescence counter-screen; Potency, µM (titrated, usually from 57.5 µM), without a hit: at the top dose activity, negative = inhibition, hits mostly inhibitors; 10% of 350 active; AID 624253, 2012; also: potency is read from the fitted curve at half-maximal effect
The depositor's hits bear a star; [ ] = another dose, or the depositor's remark. Unless noted, calls follow the shape of the dose curve; as a rule, active = well fitted curve in the direction sought with a large enough effect; inconclusive = small, poorly fitted or top-dose-only effect, or another doubt; inactive = no such curve, though single readings can be large; an effect the other way counts as inactive or inconclusive. % is scaled to controls: 0 for no effect and ±100 for the full control effect.

For CCOc1cc2[nH]c(=S)n(Cc3ccc(C(=O)NCCCOC)cc3)c(=O)c2cc1OCC the results were VP16 counter -29%, ELG1 repair inh 23%, TDP1 cell noCPT 0%, IL-1B inflam inh 21, TDP1 cell CPT -23% and RORg inh inconclusive.
Cc1cc(OCC(=O)Nc2ccccc2C(N)=O)c2c(C)cc(=O)oc2c1 was read as VP16 counter 3%, ELG1 repair inh 3.7µM*, TDP1 cell noCPT 23µM*, IL-1B inflam inh -12, TDP1 cell CPT inconclusive, RORg inh -3%, ELG1-Luc inh 13µM*, ELG1-Luc MMS -14%, ELG1 5FU viab inconclusive, ELG1 MMS cell inconclusive and Cell viab unstim 2%.
For COc1cccc(-c2nc(CS(=O)(=O)CC(=O)NCCc3ccccc3)c(C)o2)c1 the results were VP16 counter -16%, ELG1 repair inh 4.6µM*, TDP1 cell noCPT -17%, IL-1B inflam inh 0, TDP1 cell CPT inconclusive, RORg inh 3%, ELG1-Luc inh inconclusive, ELG1-Luc MMS -4%, ELG1 5FU viab inconclusive, ELG1 MMS cell -1% and Cell viab unstim -9%.
`CC(=O)Nc1ccc(NC(=O)C(C)OC(=O)/C=C/c2cn(-c3ccccc3)nc2-c2cccnc2)cc1` (configuration not stated) gave VP16 counter inconclusive, ELG1 repair inh 1.6µM*, TDP1 cell noCPT 21µM*, IL-1B inflam inh inconclusive, TDP1 cell CPT inconclusive, RORg inh 13µM*, ELG1-Luc inh 0.79µM*, ELG1-Luc MMS 25µM*, ELG1 5FU viab inconclusive, ELG1 MMS cell 25µM* and Cell viab unstim inconclusive.
Screening CCCCc1ccc(NC(=O)C(=O)NCCN2CCN(Cc3ccc([N+](=O)[O-])cc3)CC2)cc1 returned VP16 counter -28%, ELG1 repair inh 3.3µM*, TDP1 cell noCPT 0.73µM*, IL-1B inflam inh 1, TDP1 cell CPT 3.3µM*, RORg inh inconclusive, ELG1-Luc inh inconclusive, ELG1-Luc MMS 0.79µM*, ELG1 5FU viab 0%, ELG1 MMS cell 1.3µM* and Cell viab unstim -15%.
Screening COc1cccc(-c2cc3c(c(OC)c2)OCCN(Cc2cccn2-c2ccccn2)C3)c1 returned TDP1 cell noCPT -7% and TDP1 cell CPT 18%[9.04 µM].
CCCNC(=O)C(Cc1ccc(I)cc1)NC(=O)c1ccc(C#N)cc1 (configuration not stated) was read as ELG1 repair inh 19%, TDP1 cell noCPT -22%, IL-1B inflam inh 19 and TDP1 cell CPT 4%.
Screening Cc1ccc(-c2nn3c(C)nnc3c3ccccc23)cc1S(=O)(=O)NC(C)(C)CO returned VP16 counter 6%, ELG1 repair inh inconclusive, TDP1 cell noCPT inconclusive, IL-1B inflam inh 98, TDP1 cell CPT inconclusive and RORg inh -44%.
For CN(C)S(=O)(=O)Oc1ccc(C(=O)Nc2ccc([N+](=O)[O-])cc2)cc1 the results were VP16 counter -4%, ELG1 repair inh 2.9µM*, TDP1 cell noCPT -18%, IL-1B inflam inh 4, TDP1 cell CPT -5%, RORg inh 22%, ELG1-Luc inh 0.71µM*, ELG1-Luc MMS 3.1µM*, ELG1 5FU viab inconclusive, ELG1 MMS cell inconclusive and Cell viab unstim 3%.
For Cc1ccccc1NC(=O)C1CCCN(S(=O)(=O)c2cccc3cccnc23)C1 (configuration not stated) the results were VP16 counter -3%, ELG1 repair inh inconclusive, TDP1 cell noCPT inconclusive, IL-1B inflam inh 18, TDP1 cell CPT inconclusive and RORg inh 0%.
COc1ccc(S(=O)(=O)NCc2ccncc2)cc1NC(=O)c1ccc(Cl)cc1 was read as ELG1 repair inh inconclusive, TDP1 cell noCPT 15µM*, IL-1B inflam inh -67*, TDP1 cell CPT 16µM*, ELG1 FLuc counter 9%, ELG1-Luc inh 18µM*, ELG1-Luc MMS inconclusive, ELG1 5FU viab -3%, ELG1 MMS cell inconclusive, Cell viab unstim inconclusive and FLuc enzyme -2%.
COC(=O)c1ccccc1NC(=O)C1CCN(c2ncnc3c2nc2n3CCCCC2)CC1 was read as VP16 counter -16%, ELG1 repair inh inconclusive, TDP1 cell noCPT 16µM*, IL-1B inflam inh 27, TDP1 cell CPT 21µM*, RORg inh inconclusive, ELG1 FLuc counter -2%, ELG1-Luc inh 11µM*, ELG1-Luc MMS inconclusive, ELG1 5FU viab inconclusive, ELG1 MMS cell 1%, Cell viab unstim -8% and FLuc enzyme -11%.
O=C(Nc1ccc(F)cc1)N(CCCN1CCOCC1)Cc1cc2cc3c(cc2[nH]c1=O)OCO3 was read as VP16 counter 4%, ELG1 repair inh -9%, TDP1 cell noCPT inconclusive, IL-1B inflam inh 0, TDP1 cell CPT inconclusive, RORg inh -1%, ELG1 FLuc counter 34%, ELG1-Luc inh inconclusive, ELG1-Luc MMS 21%, ELG1 5FU viab 9%, ELG1 MMS cell -8%, Cell viab unstim inconclusive and FLuc enzyme -9%.
For COc1ccc(C2/C=C\CN(C(=O)c3ccccc3)CC(=O)N2Cc2cccc(F)c2)cc1 (configuration not stated) the results were ELG1 repair inh inconclusive, TDP1 cell noCPT -64%, IL-1B inflam inh 0 and TDP1 cell CPT inconclusive.

From PubChem
